Compound activity deposited in PubChem BioAssay by National Center for Advancing Translational Sciences (NCATS).
This is a sample that favours compounds with a hit; in the whole collection about 2.6% have one here.
AmpC inh no det = blocks E. coli AmpC beta-lactamase in absence of detergent. P00811. AmpC nitrocefin hydrolysis, absorbance 480 nm, no detergent. Potency, µM (top dose mostly 28.7 µM), for the others: at the top dose activity change, negative = inhibition. hit rate 1.8% among 71,000. AID 585; note: % of control where 0% means no effect
Target sequence (P00811 whole entry, looked up): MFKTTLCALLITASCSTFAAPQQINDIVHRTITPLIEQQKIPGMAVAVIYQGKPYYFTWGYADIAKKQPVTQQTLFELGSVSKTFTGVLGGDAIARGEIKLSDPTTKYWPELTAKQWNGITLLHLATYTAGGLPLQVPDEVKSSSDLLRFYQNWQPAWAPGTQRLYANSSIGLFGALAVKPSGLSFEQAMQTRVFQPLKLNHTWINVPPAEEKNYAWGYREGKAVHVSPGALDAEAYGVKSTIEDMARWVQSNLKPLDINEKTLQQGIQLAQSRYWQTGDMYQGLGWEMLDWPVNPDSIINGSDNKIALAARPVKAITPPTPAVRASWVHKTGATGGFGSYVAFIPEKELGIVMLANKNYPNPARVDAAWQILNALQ
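AmpC in 20 mM phosphate buffer pH 7.0 was preincubated 15 min at room temperature with compounds. Nitrocefin (800 uM stock) was then added and hydrolysis followed at 480 nm every 20 s for 4 min.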
SmPrx2 inh = Schistosoma mansoni Prx2 inhibition | S. mansoni Prx2 activity coupled to TGR/GSH (TGR is thioredoxin glutathione reductase), NADPH fluorescence loss, qHTS | Potency, µM | hit rate 0.07% among 65,000 | AID 448
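Purified S. mansoni TGR and Prx2 in pH 7.4 phosphate buffer with EDTA and Tween-20 were preincubated with compounds for 15 min. Further NADPH/GSH was added, then a 2.5 mM H2O2 aliquot initiated turnover, followed kinetically by NADPH fluorescence.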
Anthrax LT inh = anthrax lethal toxin internalization inhibition; hit rate 0.67% among 70,000; AID 912; Potency, µM (doses to about 40 µM), inactives show top-dose activity change, negative = inhibition, actives largely listed as inhibitors; Cells, anthrax lethal toxin internalization, FRET ratio (460/530); note: % is set by controls: 0 for no effect and ±100 for the full control effect; nearly all actives have a fitted effect of over 50% in size
AmpC inh det = AmpC beta-lactamase inhibition, detergent assay. Potency, µM (doses to about 28.7 µM), for inactives: at the top dose activity change, negative = inhibition. purified AmpC, nitrocefin hydrolysis with detergent. hit rate 0.09% among 71,000; active = well fitted curve in the direction sought with a large enough effect; inconclusive = small, poorly fitted or top-dose-only effect; note: % is set by controls: 0 for no effect and ±100 for the full control effect
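E. coli AmpC (5.3 nM) in 20 mM phosphate pH 7.0 with 0.01% Triton X-100, preincubated 15 min RT with compound; nitrocefin (2 uL of 800 uM stock) hydrolysis followed by 480 nm absorbance every 20 s over 4 min.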
Starred values were filed as active, the others as inactive; ! = a repeat was not active; [ ] = dose if it differs, or a comment. Unless noted, calls come from the whole dose curve. Potency is the fitted concentration of half-maximal effect.

How did COc1cccc(C2CC(=O)N3CN(c4ccccc4F)CSC3=C2C#N)c1 (stereo not given) do in these assays?
AmpC inh no det: 4µM*[single pt active]; SmPrx2 inh: >57; Anthrax LT inh: inconclusive; AmpC inh det: 8%

Results for N#Cc1ccc(CN2CCCC3(CCN(C(=O)c4cc(C(F)(F)F)cc(C(F)(F)F)c4)CC3)C2)cc1 ?
AmpC inh no det: 50%; SmPrx2 inh: >57; Anthrax LT inh: inconclusive; AmpC inh det: 0%

Results for O=c1cc(-c2ccc(O)c(O)c2)oc2cc(O)cc(O)c12 ?
AmpC inh no det: 0.5µM*!; SmPrx2 inh: >26; Anthrax LT inh: inconclusive; AmpC inh det: -1%

Results for Cc1nc2cnc(Oc3cccc(Cl)c3)nc2n(CCC#N)c1=O ?
AmpC inh no det: 26%; SmPrx2 inh: >57; Anthrax LT inh: inconclusive; AmpC inh det: 0%

Results for O=C(Cn1ncc2c(=O)oc3ccccc3c21)NCCC1=CCCCC1 ?
AmpC inh no det: -4%; SmPrx2 inh: >57; Anthrax LT inh: -6%; AmpC inh det: 0%

What do the screens show for `COCCNC(=O)c1ccc(CS(=O)(=O)c2c(Cl)cccc2Cl)o1`?
AmpC inh no det: 20%; SmPrx2 inh: >57; Anthrax LT inh: 1%; AmpC inh det: 7%

Results for Cc1ccc2c(CC(=O)OCc3csc(C)n3)coc2c1 ?
AmpC inh no det: 37%; SmPrx2 inh: >57; Anthrax LT inh: 3%; AmpC inh det: -4%

What do the screens show for `COc1ccccc1Cc1nc(-c2ccc(Br)o2)no1`?
AmpC inh no det: 4µM*[single pt active]; SmPrx2 inh: >57; Anthrax LT inh: inconclusive; AmpC inh det: 10%

How did Cc1cccc([C@@H]2CN(C)CCc3c2cc(O)c(O)c3Cl)c1 do in these assays?
AmpC inh no det: 18%; SmPrx2 inh: >57; Anthrax LT inh: inconclusive; AmpC inh det: -8%

How did CN(C)c1ccc(-c2cncnc2-n2ccnc2)cc1 do in these assays?
AmpC inh no det: 10%; SmPrx2 inh: >57; Anthrax LT inh: 2%; AmpC inh det: 4%

How did c1ccc2c(-c3nnc4n3CCCCC4)c[nH]c2c1 do in these assays?
AmpC inh no det: -1%; SmPrx2 inh: >57; Anthrax LT inh: inconclusive; AmpC inh det: 0%

What do the screens show for `COc1ccc(Br)cc1CNC(=O)C1CCCN(S(C)(=O)=O)C1` (stereo not given)?
AmpC inh no det: -10%; SmPrx2 inh: >57; Anthrax LT inh: 10µM*; AmpC inh det: -2%

Results for Cc1ccc(-c2nc(CS(=O)CC(=O)NCCN3CCCC3)c(C)o2)cc1 (stereo not given) ?
AmpC inh no det: 4µM*[single pt active]; SmPrx2 inh: >57; Anthrax LT inh: 10%; AmpC inh det: 15%

How did CCCn1c(C)nc2c(N(CCOC)CCOC)nc(C)nc21 do in these assays?
AmpC inh no det: 24%; Anthrax LT inh: -4%; AmpC inh det: 11%

How did Cc1c(NC(=O)c2noc3c2CCc2ccccc2-3)c(=O)n(-c2ccccc2)n1C do in these assays?
AmpC inh no det: 4µM*[single pt active]; SmPrx2 inh: >57; Anthrax LT inh: -14%; AmpC inh det: 10%

What do the screens show for `C/C(N)=C(/C#N)C(=O)CSc1nnc(COc2ccccc2Cl)o1`?
AmpC inh no det: 3%; SmPrx2 inh: >57; Anthrax LT inh: -5%; AmpC inh det: -5%

What do the screens show for `CN1CCN(c2ncc3nc(-c4cccc(C#N)c4)c(=O)n(C[C@H]4CCCO4)c3n2)CC1`?
AmpC inh no det: 79%; SmPrx2 inh: >57; Anthrax LT inh: 1%; AmpC inh det: 0%

Results for CN(C)CCCO[C@H]1[C@@H]2OC(C)(C)O[C@@H]2O[C@@H]1[C@H](O)CO ?
AmpC inh no det: -7%[12.8 µM]; SmPrx2 inh: >57; Anthrax LT inh: -2%[3.58 µM]; AmpC inh det: -1%[12.8 µM]

Results for Cc1ccc(-n2ncc3c(=O)[nH]c(SCC(=O)N4CCOCC4)nc32)cc1 ?
AmpC inh no det: 2%; SmPrx2 inh: >57; Anthrax LT inh: -14%; AmpC inh det: 0%

Results for CCCCn1c2c(c3ccccc31)CCc1nonc1-2 ?
AmpC inh no det: 4µM*[single pt active]; SmPrx2 inh: >57; Anthrax LT inh: inconclusive; AmpC inh det: 26%

How did O=C(O)CNC(=O)[C@H]1NC(C(F)(F)F)(C(F)(F)F)OC1(C(F)(F)F)C(F)(F)F do in these assays?
AmpC inh no det: -2%[5.75 µM]; SmPrx2 inh: >57; Anthrax LT inh: 3%[8 µM]; AmpC inh det: -3%[5.75 µM]

What do the screens show for `CN(C)c1ccc(-c2nc(Nc3ccncc3)c3ccccc3n2)cc1`?
AmpC inh no det: 35%; SmPrx2 inh: >57; Anthrax LT inh: 13µM*; AmpC inh det: 9%

What do the screens show for `CCOc1ccc(-n2c(Cc3cc(=O)[nH]c(=O)[nH]3)nnc2SCC(=O)NC2CCCC2)cc1`?
AmpC inh no det: inconclusive; SmPrx2 inh: >57; Anthrax LT inh: -12%; AmpC inh det: 14%

What do the screens show for `CO[C@H]1COC(=O)CCC[C@@H](C)[C@H](OC)COC(=O)[C@H]2CCCN2C(=O)C/C=C\[C@@H]1C`?
Anthrax LT inh: 5%[8 µM]

What do the screens show for `CC(C)N(Cc1nc(-c2ccc(Cl)cc2)no1)C(=O)CCC1CCCC1`?
AmpC inh no det: 4µM*[single pt active]; SmPrx2 inh: >57; Anthrax LT inh: inconclusive; AmpC inh det: 9%

How did O=C1CCc2cc(S(=O)(=O)N3CCCC3C(=O)N3CCN(c4ccccc4F)CC3)ccc2N1 (stereo not given) do in these assays?
AmpC inh no det: 10%; SmPrx2 inh: >57; Anthrax LT inh: -5%; AmpC inh det: 5%

How did CC(=O)N1CCC[C@@]2(CCN(Cc3ccccc3)C2)C1 do in these assays?
AmpC inh no det: 1%; SmPrx2 inh: >57; Anthrax LT inh: inconclusive; AmpC inh det: 2%

Results for CCN(CC)CCO[C@H]1CC[C@@]2(C)C(=CC[C@@H]3[C@H]2CC[C@]2(C)C(=O)CC[C@H]32)C1 ?
AmpC inh no det: 44%; SmPrx2 inh: >57; Anthrax LT inh: 25µM*; AmpC inh det: -2%

What do the screens show for `O=c1c2ccccc2nc(SCc2nnc(-c3ccccc3Br)o2)n1-c1ccccc1`?
AmpC inh no det: 20µM*; SmPrx2 inh: >57; Anthrax LT inh: 15%; AmpC inh det: -2%

Results for O=C(c1ccc(CSCc2ccccc2F)o1)N1CCN(c2ccc(N3CCOCC3)nn2)CC1 ?
AmpC inh no det: 162%; SmPrx2 inh: >57; Anthrax LT inh: 7.9µM*; AmpC inh det: 11%

What do the screens show for `COc1ccc(-n2c(Cc3cc(=O)[nH]c(=O)[nH]3)nnc2SCc2ccccc2)cc1`?
AmpC inh no det: 4µM*[single pt active]; SmPrx2 inh: >57; Anthrax LT inh: 3%; AmpC inh det: 10%

What do the screens show for `O=C1[C@H]2[C@H]3[C@H](O)[C@H](O)C/C(=N/OCc4ccccc4)[C@H]3CC[C@@H]2C(=O)N1C1CCCCC1`?
Anthrax LT inh: -7%[1.6 µM]

Results for O=c1cc(-c2ccccc2)oc2c1ccc1ccccc12 ?
AmpC inh no det: 59%; SmPrx2 inh: >57; Anthrax LT inh: 25µM*; AmpC inh det: -1%

Results for O=C1c2ccccc2C(Nc2ccc(F)c(Cl)c2)N1c1ccccn1 (stereo not given) ?
AmpC inh no det: 4µM*[single pt active]; SmPrx2 inh: >57; Anthrax LT inh: -17%; AmpC inh det: 13%

Results for COc1ccc(-n2c(=O)c(C)nc3cnc(Oc4ccccc4)nc32)cc1 ?
AmpC inh no det: 64%; SmPrx2 inh: >57; Anthrax LT inh: inconclusive; AmpC inh det: -1%

What do the screens show for `COc1cc2cc(C(c3nnnn3C3CCCC3)N3CCc4ccccc43)c(=O)[nH]c2cc1OC` (stereo not given)?
AmpC inh no det: 118%; SmPrx2 inh: >57; Anthrax LT inh: inconclusive; AmpC inh det: 20%
